Experimental data as given in PubChem BioAssay (Tox21).
Inconclusive results are not listed. Where a call stands in place of a potency, no number is given. Activity calls are given as the source filed them. Calls follow the shape of the full dose curve.

Assay: p53 small molecule agonists, cell-based qHTS assay with rat liver microsomes (AID 1963578)
Details: HCT-116 p53RE-bla, beta-lactamase ratio, 16 h; series mostly up to 66 µM
Method in brief: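 Metabolic activation is supplied by rat liver microsomes with NADPH (each 0.5 mg/mL final). p53RE-bla cells incubate with compound 16 h at 37 C; reporter activity is measured by LiveBLAzer fluorescence.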
In the case of CC(C)=CC(C)(C)C, the Potency is reported as “inactive”.
For CCCC/C=C/CCCCO, the Potency was “inactive”.
For C[C@H](CS)C(=O)N1CCC[C@H]1C(=O)O, the Potency was “inactive”.
In the case of C/C=C1\[C@H]2C=C(C)C[C@]1(N)c1ccc(=O)[nH]c1C2, the Potency is reported as “inactive”.
In the case of C[C@@H]1C[C@H]2O[C@@]3(O[C@@H]2C(C)(C)O)[C@H](O)[C@@]2(C)[C@@H]4CC[C@H]5C(C)(C)[C@@H](O[C@@H]6OC[C@@H](O)[C@H](O)[C@H]6O)CC[C@@]56C[C@@]46CC[C@]2(C)[C@@H]13, the Potency is reported as “inactive”.
With CCCCCC(C)OC(=O)COc1ccc(Cl)c2cccnc12 (stereo not drawn) the Potency was “inactive”.
For Cc1ccccc1N=Nc1ccc(N=Nc2c(O)ccc3ccccc23)c(C)c1, the Potency was “inactive”.
For Brc1c(NC2=NCCN2)ccc2nccnc12, the Potency was “inactive”.
With CC1CN(c2ccccc2)NC1=O (stereo not drawn) the Potency was “inactive”.
In the case of O=C(NCC(O)CO)c1c(I)c(C(=O)NCC(O)CO)c(I)c(N(CCO)C(=O)CO)c1I (stereo not drawn), the Potency is reported as “inactive”.
For O=[N+]([O-])c1ccc2ncccc2c1, the Potency was “inactive”.
For Oc1ccc(C2(c3ccc(O)c(C4CCCCC4)c3)CCCCC2)cc1C1CCCCC1, the Potency was “inactive”.
With Cc1cc(-c2ccc(N=Nc3cc(S(=O)(=O)O)c4ccccc4c3N)c(C)c2)ccc1N=Nc1cc(S(=O)(=O)O)c2ccccc2c1N the Potency was “inactive”.
In the case of CCN(CC)CC, the Potency is reported as “inactive”.
With CO the Potency was “inactive”.
With O=C(c1ccccc1)c1ccc(O)cc1O the Potency was “inactive”.
For COC(=O)/C=C/C(C)=C\C=C\C(C)=C\C=C\C=C(C)\C=C\C=C(C)\C=C\C(=O)O, the Potency was “inactive”.
For C[C@H]1[C@H](NC(=O)/C(=N/OC(C)(C)C(=O)O)c2csc(N)n2)C(=O)N1S(=O)(=O)O (stereo in doubt), the Potency was “inactive”.
